# According to PubChem BioAssay (NCI):
# The panel holds about 79,000 compounds, 15% with a hit somewhere; the sample as a whole holds those more often. Values without a mark were called inactive. Activity calls are given as the source filed them. Cut-off read from the data, not from the text of the source: active = growth inhibition above about 70%; inactive = the rest.
# Columns and labels:
# [1] = NCI Yeast Anticancer Drug Screen. Data for the rad52 strain (AID 147);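 note: 0% = growth of vehicle-treated control cultures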; conditions: S. cerevisiae rad52 mutant growth inhibition, stronger effect = higher value
# Outline: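 Here a repair-compromised yeast strain receives each compound; its growth is then quantified and normalised to vehicle-only controls.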
# [2] = NCI Yeast Anticancer Drug Screen. Data for the wt1 strain (AID 149);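 note: 0% = growth of vehicle-treated wt1 cultures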; conditions: S. cerevisiae wt1 strain (SPY 50644) growth inhibition, stronger effect = higher value
# Outline: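 Readout: yeast growth inhibition, normalised to vehicle controls, in the wt1 strain exposed to test compounds.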
# [3] = NCI Yeast Anticancer Drug Screen. Data for the rad50EPP+ strain (AID 151);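 note: 0% = growth of vehicle-treated control cultures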; conditions: S. cerevisiae rad50 mutant strain, stronger effect = higher value
# Outline: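 Read-out is yeast growth inhibition relative to vehicle; cells used were the rad50EPP+ strain.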
# [4] = NCI Yeast Anticancer Drug Screen. Data for the mgt1 strain (AID 153); conditions: S. cerevisiae mgt1 mutant growth inhibition, stronger effect = higher value
# Outline: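 Measured: inhibition of mgt1 yeast growth by compound, normalized to vehicle-treated cultures.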
# [5] = NCI Yeast Anticancer Drug Screen. Data for the rad50 strain (AID 155);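 note: 0% = growth of vehicle-only cultures of the same strain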; conditions: S. cerevisiae rad50 strain growth inhibition, stronger effect = higher value
# Outline: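 Compounds were tested on a yeast strain with an engineered DNA damage repair alteration; the reported value is growth inhibition normalised to vehicle treatment.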
# [6] = NCI Yeast Anticancer Drug Screen. Data for the mec2-1 strain (AID 157); conditions: S. cerevisiae mec2-1 strain, stronger effect = higher value
# Outline: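 Using mec2-1 yeast: add compound, measure growth, express inhibition versus vehicle-treated cultures.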
# [7] = NCI Yeast Anticancer Drug Screen. Data for the sgs1 mgt1 strain (AID 161);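 note: 0% = growth of cultures given vehicle only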; conditions: S. cerevisiae sgs1 mgt1 strain, stronger effect = higher value
# Outline: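 Yeast cells carrying a defined DNA-repair defect were exposed to test compounds. Growth inhibition was measured relative to vehicle-treated controls.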
# [8] = NCI Yeast Anticancer Drug Screen. Data for the CLN2oe strain (AID 163);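 note: 0% = growth of vehicle-only control cultures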; conditions: S. cerevisiae CLN2oe strain, stronger effect = higher value
# Outline: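 Whole-cell yeast growth assay. A strain engineered for altered cell-cycle control received compound, and inhibition relative to vehicle-treated cultures was recorded.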
# [9] = NCI Yeast Anticancer Drug Screen. Data for the cln2 rad14 strain (AID 165);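 note: 0% = growth equal to vehicle treated cultures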; conditions: S. cerevisiae cln2 rad14 strain, stronger effect = higher value
# Outline: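 Yeast strain cln2 rad14, bearing defects in cell cycle control and DNA repair, serves as the test system; values reflect growth inhibition compared with vehicle.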
# [10] = NCI Yeast Anticancer Drug Screen. Data for the bub3 strain (AID 167); conditions: S. cerevisiae bub3 mutant strain, stronger effect = higher value
# Outline: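 Growth of a checkpoint-deficient yeast mutant is measured after compound exposure. Values represent inhibition relative to vehicle.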
# [11] = NCI Yeast Anticancer Drug Screen. Data for the wt2 strain (AID 169);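 note: 0% = growth of vehicle-treated yeast cultures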; conditions: S. cerevisiae wt2 strain growth inhibition, stronger effect = higher value
# Outline: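 Treated yeast vs. vehicle-treated yeast: growth inhibition determined.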
# [12] = NCI Yeast Anticancer Drug Screen. Data for the mlh1 strain (AID 171);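 note: 0% = growth of vehicle-treated control cultures of the same strain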; conditions: S. cerevisiae mlh1 strain growth inhibition, stronger effect = higher value
# Outline: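 A yeast strain with a defined genetic lesion serves as the test organism. Cultures receive compound or vehicle, and growth is measured.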
# [13] = NCI Yeast Anticancer Drug Screen. Data for the sgs1 strain (AID 173);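 note: 0% = growth of vehicle-only control cultures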; conditions: S. cerevisiae sgs1 mutant, stronger effect = higher value
# Outline: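 A genetically defined yeast mutant is incubated with the test compound, and its growth is compared to that of the same strain given vehicle.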
# [14] = NCI Yeast Anticancer Drug Screen. Data for the mlh1 rad18 strain (AID 175); conditions: S. cerevisiae mlh1 rad18 strain growth inhibition, stronger effect = higher value
# Outline: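 Steps: expose repair-defective yeast to compound; measure growth; express inhibition against vehicle-treated controls.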
# [15] = NCI Yeast Anticancer Drug Screen. Data for the rad18 strain (AID 177); conditions: S. cerevisiae rad18 mutant growth inhibition, stronger effect = higher value
# Outline: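 Measured value is growth inhibition of a yeast strain bearing a DNA repair alteration, referenced to vehicle-treated cells.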
# [16] = NCI Yeast Anticancer Drug Screen. Data for the rad14 strain (AID 159);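 note: 0% = growth of vehicle-treated control cultures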; conditions: S. cerevisiae rad14 strain growth inhibition, stronger effect = higher value
# Outline: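 Compound-treated yeast with a defined DNA-repair lesion; growth inhibition normalised to vehicle-treated cultures.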
# [17] = at 5.0 µM (retest, dose inferred, filed as 0.5)
# [18] = at 50.0 µM (retest, dose inferred, filed as 5.0)
smiles,measurement,setting,value
CC(O)C(O)C(O)C(/C=N\Nc1ccccc1)=N/Nc1ccccc1 (stereo unspecified),growth inhibition,[1]; at 1.2 µM,5%
same,growth inhibition,[1]; at 3.7 µM,10%
same,growth inhibition,[1]; at 11.0 µM,12%
same,growth inhibition,[1]; at 33.0 µM,69%
same,growth inhibition,[1]; at 100.0 µM,98% (active)
same,growth inhibition,[2]; at 1.2 µM,4%
same,growth inhibition,[2]; at 3.7 µM,9%
same,growth inhibition,[2]; at 11.0 µM,13%
same,growth inhibition,[2]; at 33.0 µM,8%
same,growth inhibition,[2]; at 100.0 µM,96% (active)
same,growth inhibition,[3]; at 1.2 µM,14%
same,growth inhibition,[3]; at 3.7 µM,26%
same,growth inhibition,[3]; at 11.0 µM,39%
same,growth inhibition,[3]; at 33.0 µM,50%
same,growth inhibition,[3]; at 100.0 µM,50%
same,growth inhibition,[4]; at 1.2 µM,6%
same,growth inhibition,[4]; at 3.7 µM,9%
same,growth inhibition,[4]; at 11.0 µM,10%
same,growth inhibition,[4]; at 33.0 µM,47%
same,growth inhibition,[4]; at 100.0 µM,99% (active)
same,growth inhibition,[5]; at 1.2 µM,5%
same,growth inhibition,[5]; at 3.7 µM,5%
same,growth inhibition,[5]; [17],19%
same,growth inhibition,[5]; at 11.0 µM,10%
same,growth inhibition,[5]; at 33.0 µM,63%
same,growth inhibition,[5]; [18],51%
same,growth inhibition,[5]; at 50.0 µM,97.8% (active)
same,growth inhibition,[5]; at 100.0 µM,98% (active)
same,growth inhibition,[6]; at 1.2 µM,-4%
same,growth inhibition,[6]; at 3.7 µM,1%
same,growth inhibition,[6]; [17],-5%
same,growth inhibition,[6]; at 11.0 µM,11%
same,growth inhibition,[6]; at 33.0 µM,46%
same,growth inhibition,[6]; [18],51%
same,growth inhibition,[6]; at 50.0 µM,58.3%
same,growth inhibition,[6]; at 100.0 µM,98% (active)
same,growth inhibition,[7]; [17],3%
same,growth inhibition,[7]; [18],56%
same,growth inhibition,[7]; at 50.0 µM,95.5% (active)
same,growth inhibition,[8]; at 1.2 µM,-7%
same,growth inhibition,[8]; at 3.7 µM,-4%
same,growth inhibition,[8]; at 11.0 µM,-5%
same,growth inhibition,[8]; at 33.0 µM,18%
same,growth inhibition,[8]; at 100.0 µM,28%
same,growth inhibition,[9]; [17],1%
same,growth inhibition,[9]; [18],49%
same,growth inhibition,[9]; at 50.0 µM,8.25%
same,growth inhibition,[10]; at 1.2 µM,-3%
same,growth inhibition,[10]; at 3.7 µM,-3%
same,growth inhibition,[10]; [17],-7%
same,growth inhibition,[10]; at 11.0 µM,19%
same,growth inhibition,[10]; at 33.0 µM,24%
same,growth inhibition,[10]; [18],43%
same,growth inhibition,[10]; at 50.0 µM,69.1%
same,growth inhibition,[10]; at 100.0 µM,30%
same,growth inhibition,[11]; at 1.2 µM,2%
same,growth inhibition,[11]; at 3.7 µM,8%
same,growth inhibition,[11]; at 11.0 µM,10%
same,growth inhibition,[11]; at 33.0 µM,38%
same,growth inhibition,[11]; at 100.0 µM,99% (active)
same,growth inhibition,[12]; at 1.2 µM,3%
same,growth inhibition,[12]; at 3.7 µM,4%
same,growth inhibition,[12]; at 11.0 µM,6%
same,growth inhibition,[12]; at 33.0 µM,68%
same,growth inhibition,[12]; at 100.0 µM,98% (active)
same,growth inhibition,[13]; at 1.2 µM,1%
same,growth inhibition,[13]; at 3.7 µM,10%
same,growth inhibition,[13]; at 11.0 µM,11%
same,growth inhibition,[13]; at 33.0 µM,68%
same,growth inhibition,[13]; at 100.0 µM,98% (active)
same,growth inhibition,[14]; [17],7%
same,growth inhibition,[14]; [18],65%
same,growth inhibition,[14]; at 50.0 µM,98.9% (active)
same,growth inhibition,[15]; at 1.2 µM,5%
same,growth inhibition,[15]; at 3.7 µM,9%
same,growth inhibition,[15]; at 11.0 µM,9%
same,growth inhibition,[15]; at 33.0 µM,95% (active)
same,growth inhibition,[15]; at 100.0 µM,99% (active)
CC1CCN(CCC(=O)c2ccc(Cl)cc2)CC1,growth inhibition,[1]; at 1.2 µM,4%
same,growth inhibition,[1]; at 3.7 µM,8%
same,growth inhibition,[1]; at 11.0 µM,28%
same,growth inhibition,[1]; at 33.0 µM,41%
same,growth inhibition,[1]; at 100.0 µM,53%
same,growth inhibition,[2]; at 1.2 µM,-1%
same,growth inhibition,[2]; at 3.7 µM,-1%
same,growth inhibition,[2]; at 11.0 µM,-1%
same,growth inhibition,[2]; at 33.0 µM,7%
same,growth inhibition,[2]; at 100.0 µM,16%
same,growth inhibition,[3]; at 1.2 µM,-1%
same,growth inhibition,[3]; at 3.7 µM,-1%
same,growth inhibition,[3]; at 11.0 µM,-1%
same,growth inhibition,[3]; at 33.0 µM,-2%
same,growth inhibition,[3]; at 100.0 µM,-7%
same,growth inhibition,[5]; at 1.2 µM,12%
same,growth inhibition,[5]; at 3.7 µM,19%
same,growth inhibition,[5]; [17],5%
same,growth inhibition,[5]; at 11.0 µM,32%
same,growth inhibition,[5]; at 33.0 µM,52%
same,growth inhibition,[5]; [18],36%
same,growth inhibition,[5]; at 50.0 µM,77.5% (active)
same,growth inhibition,[5]; at 100.0 µM,56%
same,growth inhibition,[6]; at 1.2 µM,0%
same,growth inhibition,[6]; at 3.7 µM,1%
same,growth inhibition,[6]; [17],9%
same,growth inhibition,[6]; at 11.0 µM,3%
same,growth inhibition,[6]; at 33.0 µM,17%
same,growth inhibition,[6]; [18],37%
same,growth inhibition,[6]; at 50.0 µM,29.1%
same,growth inhibition,[6]; at 100.0 µM,27%
same,growth inhibition,[16]; at 1.2 µM,19%
same,growth inhibition,[16]; at 3.7 µM,36%
same,growth inhibition,[16]; at 11.0 µM,33%
same,growth inhibition,[16]; at 33.0 µM,39%
same,growth inhibition,[16]; at 100.0 µM,45%
same,growth inhibition,[7]; [17],16%
same,growth inhibition,[7]; [18],50%
same,growth inhibition,[7]; at 50.0 µM,75.5% (active)
same,growth inhibition,[8]; at 1.2 µM,8%
same,growth inhibition,[8]; at 3.7 µM,17%
same,growth inhibition,[8]; at 11.0 µM,36%
same,growth inhibition,[8]; at 33.0 µM,49%
same,growth inhibition,[8]; at 100.0 µM,55%
same,growth inhibition,[9]; [17],14%
same,growth inhibition,[9]; [18],45%
same,growth inhibition,[9]; at 50.0 µM,73.6% (active)
same,growth inhibition,[10]; at 1.2 µM,1%
same,growth inhibition,[10]; at 3.7 µM,6%
same,growth inhibition,[10]; [17],18%
same,growth inhibition,[10]; at 11.0 µM,11%
same,growth inhibition,[10]; at 33.0 µM,24%
same,growth inhibition,[10]; [18],50%
same,growth inhibition,[10]; at 50.0 µM,81.7% (active)
same,growth inhibition,[10]; at 100.0 µM,31%
same,growth inhibition,[11]; at 1.2 µM,0%
same,growth inhibition,[11]; at 3.7 µM,1%
same,growth inhibition,[11]; at 11.0 µM,18%
same,growth inhibition,[11]; at 33.0 µM,5%
same,growth inhibition,[11]; at 100.0 µM,21%
same,growth inhibition,[12]; at 1.2 µM,2%
same,growth inhibition,[12]; at 3.7 µM,14%
same,growth inhibition,[12]; at 11.0 µM,26%
same,growth inhibition,[12]; at 33.0 µM,26%
same,growth inhibition,[12]; at 100.0 µM,40%
same,growth inhibition,[13]; at 1.2 µM,5%
same,growth inhibition,[13]; at 3.7 µM,32%
same,growth inhibition,[13]; at 11.0 µM,45%
same,growth inhibition,[13]; at 33.0 µM,62%
same,growth inhibition,[13]; at 100.0 µM,66%
same,growth inhibition,[14]; [17],21%
same,growth inhibition,[14]; [18],52%
same,growth inhibition,[14]; at 50.0 µM,58.1%
same,growth inhibition,[15]; at 1.2 µM,5%
same,growth inhibition,[15]; at 3.7 µM,18%
same,growth inhibition,[15]; at 11.0 µM,17%
same,growth inhibition,[15]; at 33.0 µM,28%
same,growth inhibition,[15]; at 100.0 µM,42%
